PAFAH1B2 FP inh = blocks human PAF acetylhydrolase 1b catalytic subunit 2; P68402; hit rate 1.2% among 340,000; AID 492953; recombinant PAFAH1B2, FP-rhodamine activity probe, fluorescence polarization; inhibition, % at 3.39 µM;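 active = inhibition above the mean of all tested compounds plus 3 SD, cut at about 24% in these data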;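 note: 0% = enzyme with DMSO and 100% = wells lacking PAFAH1B2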
PAFAH2 FP inh = PAFAH2 (human) inhibition; Q99487; recombinant PAFAH2, FP-rhodamine activity probe, fluorescence polarization; inhibition, % at 3.39 µM; hit rate 0.99% among 340,000; AID 492956;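 active = inhibition above the mean over all tested compounds plus 3 SD, cut at about 30% in these data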;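 note: inhibitors block probe labeling of enzyme so polarization drops; 0% = enzyme with DMSO and 100% = wells lacking PAFAH2 protein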
PP5 primary = blocks human protein phosphatase 5 activity | P53041 | purified PP5c, OMFP substrate fluorescence | inhibition, % at 6.7 µM | hit rate 0.18% among 320,000 | AID 1987;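 active = inhibition above the campaign's mean inhibition across all tested compounds plus 3 SD, cut at about 9.5% in these data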;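 note: 0% = DMSO only and 100% = 100 µM cantharidin control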
CTSL1 counter = blocks F. hepatica cathepsin L1 in PFM18AAP counter-screen | inhibition, % at 5.96 µM | hit rate 0.49% among 300,000 | recombinant F. hepatica cathepsin L1, Z-Leu-Arg-MCA fluorescence;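 active = inhibition above the mean of all tested compounds plus 3 SD, set per screening campaign, cut at about 17% in these data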;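 note: 0% = plate median of test compound wells and 100% = 1 µM Z-Phe-Ala-diazomethylketone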
PAFAH1B3 inh = PAFAH1B3 (human) inhibition | inhibition, % at 3.39 µM | recombinant PAFAH1B3, FP-rhodamine probe, fluorescence polarization | Q15102 | hit rate 0.28% among 340,000;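 active = inhibition above the screen-wide average of all tested compounds plus 3 SD, cut at about 25% in these data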;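 note: 0% = enzyme with DMSO only and 100% = wells lacking PAFAH1B3 protein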
pPAFAH inh = pPAFAH (human) enzyme inhibition; Q13093; recombinant pPAFAH, FP-rhodamine probe fluorescence polarization; inhibition, % at 3.39 µM; hit rate 1.5% among 330,000; AID 463082;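 active = inhibition above the mean inhibition across the screen plus 3 SD, cut at about 25% in these data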;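 note: inhibitors block binding of the rhodamine activity-based probe so polarization drops; 0% = enzyme with DMSO and 100% = wells lacking pPAFAH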
Target sequence (Q13093 whole entry, looked up): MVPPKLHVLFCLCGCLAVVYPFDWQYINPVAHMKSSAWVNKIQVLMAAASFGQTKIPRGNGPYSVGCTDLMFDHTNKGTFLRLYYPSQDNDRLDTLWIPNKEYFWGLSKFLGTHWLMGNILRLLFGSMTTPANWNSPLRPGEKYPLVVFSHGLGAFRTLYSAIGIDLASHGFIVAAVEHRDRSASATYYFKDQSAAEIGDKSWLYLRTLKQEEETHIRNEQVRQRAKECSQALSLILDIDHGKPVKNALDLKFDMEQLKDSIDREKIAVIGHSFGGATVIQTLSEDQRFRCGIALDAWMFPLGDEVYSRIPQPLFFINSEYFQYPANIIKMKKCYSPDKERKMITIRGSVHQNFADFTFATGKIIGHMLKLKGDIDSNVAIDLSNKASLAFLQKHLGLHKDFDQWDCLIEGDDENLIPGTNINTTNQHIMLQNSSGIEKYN
PP5 inh confirm = confirmation of human PP5 phosphatase inhibitors; AID 2331; inhibition, % at 6.7 µM; shares compounds with PP5 primary; Purified PP5, fluorogenic phosphatase substrate, fluorescence; hit rate 22% among 460; in the data active = inhibition above about 9.5%
PP1 inh counter = inhibits human PP1 phosphatase in PP5 counter-screen. shares compounds with PP5 primary. PP1 enzyme, fluorescent phosphatase substrate. inhibition, % at 6.7 µM. hit rate 4% among 460; in the data active = inhibition above about 16%
* hit, by the source's call. In the library only some 3% were active in any assay of this set; here they are far more common.

For CC(=O)c1ccc(Sc2nnnn2-c2ccccc2)c([N+](=O)[O-])c1 the results were PAFAH1B2 FP inh 3, PAFAH2 FP inh 10, PP5 primary -1, CTSL1 counter 2, PAFAH1B3 inh -7 and pPAFAH inh -2.
Cc1ccc(NC(=O)CN2C(=O)S/C(=C/c3ccc(O)c([N+](=O)[O-])c3)C2=O)cc1C was read as PAFAH1B2 FP inh 10, PAFAH2 FP inh 22 and PAFAH1B3 inh 17.
For O=C(O)c1cccc(S(=O)(=O)Nc2ccc3c(c2)CCC3)c1 the results were PAFAH1B2 FP inh 16, PAFAH2 FP inh -1 and PAFAH1B3 inh 9.
For O=C(CN1C(=O)NC2(CCCCC2)C1=O)NCC(=O)Nc1ccc(F)c(F)c1 the results were PAFAH1B2 FP inh 1, PAFAH2 FP inh -4, PP5 primary -3, CTSL1 counter 5, PAFAH1B3 inh -3 and pPAFAH inh -2.
For CC(O)[C@@]1(O)CC[C@H]2[C@@H]3CC[C@H]4C[C@@H](O)CC[C@]4(C)C3=CC[C@@]21C (some centres not stated) the results were PAFAH1B2 FP inh -3, PAFAH2 FP inh 3, PP5 primary -2, CTSL1 counter -3, PAFAH1B3 inh 5 and pPAFAH inh 4.
O=C(CCC(=O)N1CCOCC1)Nc1nnc(C2CCCCC2)s1 was read as PAFAH1B2 FP inh 4, PAFAH2 FP inh 5, PP5 primary 12*, CTSL1 counter -2, PAFAH1B3 inh 1, pPAFAH inh 1, PP5 inh confirm -5 and PP1 inh counter -4.
For CC1CCN(c2ccccc2NC(=O)c2ccc(Br)o2)CC1 the results were PAFAH1B2 FP inh 11, PAFAH2 FP inh 0, PP5 primary 3, CTSL1 counter 0, PAFAH1B3 inh 8 and pPAFAH inh 1.
CCOC(CNC(=O)c1ccc2c(c1)ncn2-c1ccc(F)c(F)c1)OCC was read as PAFAH1B2 FP inh -1, PAFAH2 FP inh 4, PP5 primary -2, CTSL1 counter -3, PAFAH1B3 inh -4 and pPAFAH inh 8.
`CC(C)N(C(=S)NCc1ccccc1)C(C)C` gave PAFAH1B2 FP inh 0, PAFAH2 FP inh -1, PP5 primary 3, CTSL1 counter 2, PAFAH1B3 inh 2 and pPAFAH inh 4.
`COc1ccc(OCCNC(=O)c2cccc(Oc3ccc(C(F)(F)F)cc3[N+](=O)[O-])c2)cc1` gave PAFAH1B2 FP inh 2, PAFAH2 FP inh 3, PP5 primary 10*, CTSL1 counter 3, PAFAH1B3 inh -4, pPAFAH inh 5, PP5 inh confirm 3 and PP1 inh counter -3.
O=C(NNc1cc(N2CCCC2)nc(N2CCCC2)n1)c1ccc([N+](=O)[O-])cc1 was read as PAFAH1B2 FP inh 3, PAFAH2 FP inh 1, PP5 primary 11*, CTSL1 counter -4, PAFAH1B3 inh 5, pPAFAH inh 8, PP5 inh confirm 34* and PP1 inh counter 4.
CCOC(=O)c1sc(N(Cc2ccccc2)C(=O)COC(=O)c2ccc(O)cc2)nc1C was read as PAFAH1B2 FP inh -12, PAFAH2 FP inh -24, PP5 primary 3, CTSL1 counter 0, PAFAH1B3 inh -15 and pPAFAH inh -18.
Screening CCCCOc1ccc(C(=O)NCCOc2cccc(OC)c2)cc1 returned PAFAH1B2 FP inh 2, PAFAH2 FP inh -3, PP5 primary 9.8*, CTSL1 counter 0, PAFAH1B3 inh 4, pPAFAH inh -2, PP5 inh confirm -1 and PP1 inh counter -1.
Screening COc1ccc(Cn2nnnc2C(c2cccs2)N2CCN(c3ccccc3)CC2)cc1 (configuration not stated) returned PAFAH1B2 FP inh -5, PAFAH2 FP inh -1, PP5 primary 5, CTSL1 counter -1, PAFAH1B3 inh 7 and pPAFAH inh 9.
`Cc1cc(NC(=O)c2cccc(S(=O)(=O)N3CCCCC3)c2)no1` gave PAFAH1B2 FP inh -2, PAFAH2 FP inh 0, PP5 primary -1, CTSL1 counter -2, PAFAH1B3 inh -5 and pPAFAH inh -4.
Screening O=C(N1CCOCC1)N1CCN(C(c2ccccc2)c2ccccc2)CC1 returned PAFAH1B2 FP inh 4, PAFAH2 FP inh -5, PP5 primary 10*, CTSL1 counter 0, PAFAH1B3 inh 5, pPAFAH inh 5, PP5 inh confirm -2 and PP1 inh counter -4.
Screening Cc1cc(C)c(S(=O)(=O)/N=C2/C=C(Sc3ncn[nH]3)C(=O)c3ccccc32)cc1C returned PAFAH1B2 FP inh 72*, PAFAH2 FP inh 47*, PP5 primary 11*, CTSL1 counter 92*, PAFAH1B3 inh 49*, pPAFAH inh 10, PP5 inh confirm 32* and PP1 inh counter 12.
For CCOc1ccc(C(=O)/C=C/c2ccc(OC)c(OC)c2)cc1 the results were PAFAH1B2 FP inh 2, PAFAH2 FP inh 9, PP5 primary 1, CTSL1 counter 6, PAFAH1B3 inh 0 and pPAFAH inh -5.
For Cc1ccc(CNC(=O)c2ccc(C#CC(C)(C)O)s2)cc1 the results were PAFAH1B2 FP inh 5, PAFAH2 FP inh -3, PP5 primary 9.6*, CTSL1 counter -1, PAFAH1B3 inh 11, pPAFAH inh 9, PP5 inh confirm -3 and PP1 inh counter -2.
Screening O=c1c2cc(N3CCOCC3)ccc2[nH]c(=S)n1Cc1ccco1 returned PAFAH1B2 FP inh 2, PAFAH2 FP inh 9, PP5 primary 10*, CTSL1 counter 0, PAFAH1B3 inh 2, pPAFAH inh 19, PP5 inh confirm -3 and PP1 inh counter -1.
`CN1CCN(c2oc(-c3ccccc3)nc2S(=O)(=O)c2ccc(Br)cc2)CC1` gave PAFAH1B2 FP inh 8, PAFAH2 FP inh 10, PP5 primary 4, CTSL1 counter 2, PAFAH1B3 inh 9 and pPAFAH inh 2.
Screening COc1ccccc1CC(=O)O/N=C(\N)Cc1cccc2ccccc12 returned PAFAH1B2 FP inh 3, PAFAH2 FP inh 34*, PP5 primary 12*, CTSL1 counter 0, PAFAH1B3 inh -4, pPAFAH inh -1, PP5 inh confirm -2 and PP1 inh counter -3.
`COc1ccc(/C=N/Nc2cc(N(C)C)nc(N(C)C)n2)cc1` gave PAFAH1B2 FP inh 9, PAFAH2 FP inh 7, PP5 primary 14*, CTSL1 counter 0, PAFAH1B3 inh 2, pPAFAH inh 5, PP5 inh confirm 43* and PP1 inh counter 10.
Screening CC1(C)CC(=O)C2=C(C1)c1c(ccc3ccccc13)NC2c1ccc(OCC(=O)O)cc1 (configuration not stated) returned PAFAH1B2 FP inh 6, PAFAH2 FP inh -3, PP5 primary 9.8*, CTSL1 counter -4, PAFAH1B3 inh 11, pPAFAH inh 4, PP5 inh confirm -2 and PP1 inh counter 1.

Screening data as filed in PubChem.
